The text below walks through data of PubChem BioAssay AID1362 (SRMLSC, 2008).

As usually defined, the inhibition is the relative decrease from the control value, in per cent.

Among all 190,000 compounds or so, about 4,000 (2.1%) were called active. Rule as the data show it: active = inhibition above about 58%; inactive = the rest, inconclusive results apart; tested in S. cerevisiae. The full list was thinned out, with actives kept by preference.

The nature of this assay: growth inhibition of WT strain, primary screen, mitochondrial fusion inhibitor project, WT and mutant strains, chemical genetic (AID 1362). The note with it: mitochondrial fusion phenotypic screen, at 10 µM.
Setting [1] is: WT strain, growth inhibition, stronger effect = higher value.

As to `CC(C)(C)NC(=O)NC(=O)COC(=O)Cc1c(F)cccc1Cl`, the inhibition by setting is: under setting [1], -15.4% (inactive); (mutant strain inhibition) 1.6%.
As for `O=C1/C(=C/c2cccs2)CCC1C1CCCC1` (stereo unspecified), the inhibition under setting [1] is 9.28% (inactive) and the inhibition (mutant strain inhibition) turned out to be 37.2%.
The corresponding values for `CCCCCCOC(=O)NCC(O)c1ccccc1` (stereo unspecified) are -6.62% (inactive) and -10.2%.
In the case of `COc1cc(Cl)c(C)cc1NC(=O)CSc1nnc(-c2cccnc2)n1Cc1ccco1`, the inhibition was 2.54% (inactive) under setting [1] and 2.3% (mutant strain inhibition).
The corresponding values for `CSC(=S)N/N=C/c1c[nH]c2ccccc12` are 65.8% (active) and 13.3%.
As for `Cc1ccc(C(=O)/C=C/c2c(C)nn(-c3ccccc3)c2Cl)cc1`, the inhibition under setting [1] is 59.5% (active) and the inhibition (mutant strain inhibition) turned out to be -6.72%.
With `COn1c(-c2ccc(Cl)cc2Cl)nc2ncccc21`, the inhibition is 6.69% (inactive) under setting [1] and 2.12% (mutant strain inhibition).
For `CCN1CCN(CCNC(=O)c2ccc(/C=C3/Sc4ccccc4N(Cc4cccc(C)c4)C3=O)cc2)CC1`, the inhibition was 83.7% (active) under setting [1] and 59.2% (mutant strain inhibition).
In the case of `S=C(NN=C1CCN(Cc2ccccc2)CC1)NC1CCCCC1`, the inhibition is 38.9% (inactive) under setting [1] and 25% (mutant strain inhibition).
In the case of `O=C(Nc1ccccc1N1CCCCC1)c1ccc2nccnc2c1`, the inhibition by setting is: under setting [1], 26.1% (inactive); (mutant strain inhibition) 32.9%.
For `CC(=O)Nc1cc(C(=O)O)ccc1S(=O)(=O)c1ccc(Cl)cc1`, the inhibition under setting [1] is 8.84% (inactive) and the inhibition (mutant strain inhibition) was 41.8%.
With `Cn1c(SCC(=O)Nc2ccc(Br)cc2F)nnc1-c1ccco1`, the inhibition under setting [1] was -5.72% (inactive) and the inhibition (mutant strain inhibition) is -9.59%.
With `O=C(CCCN1C(=O)/C(=C/c2ccccc2)SC1=S)Nc1ccc(O)cc1`, the inhibition is, setting by setting: under setting [1], -11.2% (inactive); (mutant strain inhibition) 6.5%.
As to `CC(NC(=S)Nc1ccccc1)C1COc2ccccc2O1` (stereo unspecified), the inhibition runs as follows: under setting [1], 5.96% (inactive); (mutant strain inhibition) 2.67%.
With `COC(=O)Cc1nc2ccccc2[nH]1`, the inhibition reads like this: under setting [1], 16.6% (inactive); (mutant strain inhibition) 14%.
Turning to `COc1ccccc1NC(=O)C1=C(C)Nc2nnnn2C1c1cccc(Br)c1` (stereo unspecified), the inhibition runs as follows: under setting [1], -12.6% (inactive); (mutant strain inhibition) -7.01%.
As for `Cc1nc2ccccc2c2oc(C(=O)NCC3CCCO3)cc12` (stereo unspecified), the inhibition runs as follows: under setting [1], 1.66% (inactive); (mutant strain inhibition) -8.79%.
As to `COCCN(C(=S)Nc1ccccc1OC)C1CCN(C(C)C)CC1`, the inhibition was -3.78% (inactive) under setting [1] and -1.71% (mutant strain inhibition).
The corresponding values for `O=C(NCc1nnc(SCC(=O)N2CCCc3ccccc32)o1)c1ccccc1F` are 1.27% (inactive) and -4.18%.
As to `CC(=O)Nc1ccc(-c2csc(NC=C3C(=O)OC(C)(C)OC3=O)n2)cc1`, the inhibition is -0.59% (inactive) under setting [1] and 17.6% (mutant strain inhibition).
Regarding `COc1cc(NC(=O)CN(C)S(=O)(=O)c2ccc3nc(C)sc3c2)cc(OC)c1`, the inhibition under setting [1] is 5.19% (inactive) and the inhibition (mutant strain inhibition) is 4.68%.
Taken in the same sequence, the figures for `FC(F)(F)c1cc(-c2ccco2)nc(NCc2ccc(Cl)cc2)n1` were 76.9% (active) and 17.2%.
As to `O=C1c2ccccc2NC(c2ccccn2)N1NS(=O)(=O)c1ccccc1` (stereo unspecified), the inhibition under setting [1] was -4.85% (inactive) and the inhibition (mutant strain inhibition) was found to be -14.2%.
Take `CCC(C)CN1CCC(CO)(Cc2ccccc2Cl)CC1` (stereo unspecified): the inhibition reads like this: under setting [1], 11.3% (inactive); (mutant strain inhibition) 4.97%.
Regarding `Cc1ccc(-c2csc(NC(=O)c3cccs3)n2)cc1`, the inhibition runs as follows: under setting [1], 22.4% (inactive); (mutant strain inhibition) 16.9%.
The corresponding values for `CCOC(=O)Cc1csc(NC(=O)CSc2nc(C)cc(=O)[nH]2)n1` are 15.9% (inactive) and 18.4%.
The corresponding values for `c1ccc(-c2cc3c(NCC4COc5ccccc5O4)ncnc3s2)cc1` (stereo unspecified) are 82% (active) and 45.9%.
The corresponding values for `CCCn1nc(C(=O)N2CCCc3ccccc32)c2ccccc2c1=O` are 9.04% (inactive) and 8.88%.
Take `CCOC(=O)C1=C(CC)Nc2ccccc2N=C1N`: the inhibition runs as follows: under setting [1], -42.2% (inactive); (mutant strain inhibition) -18.4%.
Take `N/C(=N\OC(=O)Nc1ccc(Cl)c(Cl)c1)c1ncc(C(F)(F)F)cc1Cl`: the inhibition runs as follows: under setting [1], 80.3% (active); (mutant strain inhibition) 78.5%.
For `O=C(C1CCCO1)N1CCN(C(=S)Nc2cccc(Cl)c2)CC1` (stereo unspecified), the inhibition under setting [1] is -4.05% (inactive) and the inhibition (mutant strain inhibition) is 25.8%.
Taken in the same sequence, the figures for `COCCNc1nc2nonc2nc1N1CCCC1c1nccs1` (stereo unspecified) were 17.4% (inactive) and 12.6%.
The corresponding values for `CCC(=O)Nc1ccc2nc(C)n(Cc3ccccc3Cl)c(=O)c2c1` are 62.4% (active) and 62.2%.
Take `CCc1ccc(OCC(=O)OCC(=O)c2c(N)n(C)c(=O)n(C)c2=O)cc1`: the inhibition was -10.7% (inactive) under setting [1] and -9.86% (mutant strain inhibition).
Take `Cc1ccc(NC(=O)NNC(=O)c2sccc2-n2cccc2)cc1`: the inhibition is, setting by setting: under setting [1], -13.1% (inactive); (mutant strain inhibition) -0.19%.
In the case of `Cc1c(Cl)cccc1NC(=O)CC1SC(=NCC2CCCO2)NC1=O` (stereo unspecified), the inhibition is -15.1% (inactive) under setting [1] and 19% (mutant strain inhibition).
For the compound `O=C(Nc1ccc2nc3n(c(=O)c2c1)CCCCC3)c1ccccc1Cl`, the inhibition by setting is: under setting [1], -2.99% (inactive); (mutant strain inhibition) -3.04%.
The corresponding values for `NS(=O)(=O)c1ccc(CCNC(=O)c2ccc([N+](=O)[O-])cc2[N+](=O)[O-])cc1` are -6.04% (inactive) and -5.86%.
For `Cc1ccccc1-c1n[nH]c(=S)n1C`, the inhibition by setting is: under setting [1], -5.68% (inactive); (mutant strain inhibition) 4.36%.
The corresponding values for `COc1ccc(Nc2cc(C)nc(-n3nc(C)cc3C)n2)cc1` are 76.8% (active) and 68.7%.
The corresponding values for `N/C(=N\OC(=O)CCCC(=O)O)c1ncc(C(F)(F)F)cc1Cl` are 9.89% (inactive) and 9.98%.
Taken in the same sequence, the figures for `Cc1cccc(N=C2NN=C(c3c[nH]c4ccccc34)CS2)c1` were 13.8% (inactive) and -10.5%.
`OCCCC1CCCCN1Cc1nc(Cc2ccccc2Cl)no1` (stereo unspecified): the inhibition under setting [1] was -11.6% (inactive) and the inhibition (mutant strain inhibition) was -5.21%.
